# Laboratory results reported in PubChem BioAssay (NCI).
# The panel holds about 79,000 compounds, 15% with a hit somewhere; the sample as a whole holds those more often. The source made the active and inactive calls. No stated cut-off is given here; in the data, active means growth inhibition above about 70%; inactive means the rest.
# Test: NCI Yeast Anticancer Drug Screen. Data for the sgs1 mgt1 strain (AID 161);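 further: 0% = growth of cultures given vehicle only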
# Details: S. cerevisiae sgs1 mgt1 strain, at 50.0 µM, stronger effect = higher value
# How it was run: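 Percent growth inhibition was derived by comparing compound-exposed mutant yeast with vehicle-exposed cultures. The strain carries alterations in DNA damage repair.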
row,Structure (SMILES),growth inhibition
1,O=C(O)c1cccc(S(=O)(=O)NN2C(=O)CSC2c2ccccc2Cl)c1 (stereo not given),2.85% (inactive)
2,CCCCn1cccc1,9.3% (inactive)
3,Cc1cc2nnc(-c3cccc([N+](=O)[O-])c3)n2c2nnnn12,21.6% (inactive)
4,O=C(CNc1ccc(Cl)cc1Cl)NC1C=Cc2ccc(S(=O)(=O)Nc3ccc(Cl)cc3Cl)cc2C1=O (stereo not given),44% (inactive)
5,CC1CCC(NC(=O)NCCCl)c2ccccc21 (stereo not given),-1.8% (inactive)
6,COc1cccc(/C=C(\C#N)C(=O)c2ccccc2)c1,11.2% (inactive)
7,O=C(c1ccccc1)C(c1ccccc1)C1(O)C(=O)Nc2ccc(Br)cc21 (stereo not given),-0.15% (inactive)
8,CC1=C(C)C(N(C)C)CS(=O)(=O)O1 (stereo not given),-0.7% (inactive)
9,O=C1CCC2c3ccccc3NCN12 (stereo not given),-35.6% (inactive)
10,CC1(C)C2CCC1(CC(=O)O)C(O)C2=O (stereo not given),-14.6% (inactive)
11,CCN(CC)CCOC(=O)Cc1cccc2c(=O)cc(-c3ccc(OC)cc3)oc12,-12.4% (inactive)
12,O=C1C=C(c2ccccc2)C(c2ccccc2)=C1,-5.2% (inactive)
13,COC(=O)c1cc(Cl)ccc1NC(=O)C1CCCCC1,23% (inactive)
14,CN(CC(=O)c1ccc(Cl)cc1)Cc1ccccc1,3.4% (inactive)
15,CS(=O)(=O)c1c(N)c2nc(Cl)cn2c2nc3ccccc3nc12,-10.3% (inactive)
16,O=c1cc(C(Br)(Br)Br)[nH]c2ccccc12,9.45% (inactive)
17,NS(=O)(=O)N1CN(S(N)(=O)=O)CN(S(N)(=O)=O)C1,2.65% (inactive)
18,CC(C)N1C(=O)NC(=O)C12CCN(Cc1ccccc1)CC2,-5.9% (inactive)
19,Cc1cc(O)c(C(c2cccnc2)c2c(O)cc(C)[nH]c2=O)c(=O)[nH]1,-40.1% (inactive)
20,COc1ccc(NS(=O)(=O)c2ccc(N=Cc3c4ccccc4nc4ccccc34)cc2)nn1,91.6% (active)

row,Structure (SMILES),growth inhibition
1,Cc1cc(C)cc(N=Nc2c(N)nc(N)[nH]c2=O)c1,-49.9% (inactive)
2,CCOC(=O)c1ccc(NCc2ccc3nc(OC)c(OC)nc3c2)cc1,-13.7% (inactive)
3,CC(c1ccccc1)C(C)(C)O (stereo not given),27% (inactive)
4,CCC(C)CC(O)CC(C)C (stereo not given),1.2% (inactive)
5,[CH3][Sn]([CH3])([O]C(=O)c1ccc2c(c1)OCO2)[O]C(=O)c1ccc2c(c1)OCO2,-11% (inactive)
6,CN(C)c1ccc(/C=C(/NC(=O)c2ccccc2)C(N)=O)cc1,8.95% (inactive)
7,Cc1ccc(C(=O)OC(C)C)cc1N=NN(C)C,11.1% (inactive)
8,CSc1nn(C)c2cc(C)c3ccccc3[n+]12,-10.2% (inactive)
9,O=C1OCCc2c1[nH]c1ccccc21,5.65% (inactive)
10,CC(C)(O)C(O)(c1ccccc1)c1ccccc1,16.7% (inactive)
11,C/C(=N/O)c1ccc[nH]1,-5.5% (inactive)
12,CCCCCC(C/C=N/N(C)C)C(O)(C(F)(F)F)C(F)(F)F (stereo not given),-5.15% (inactive)
13,O=S(=O)(N/N=C/c1ccc(Cl)c(Cl)c1)c1ccccc1,9.8% (inactive)
14,COC(=O)CC1(C(=O)OC)Nc2ccc(Cl)cc2C(=O)O1 (stereo not given),12.5% (inactive)
15,CCCCOC(=O)C(C)OC(=O)OC (stereo not given),-2.25% (inactive)
16,CCCCOC(=O)c1ccc(NC(=O)CCCN(CC)CC)cc1,0.85% (inactive)
17,CS(=O)(=O)OCCC(O)COS(C)(=O)=O (stereo not given),9.45% (inactive)
18,Cc1ccc(O)c(C(=O)CCCC(=O)c2cc(C)ccc2O)c1,7.7% (inactive)
19,COc1ccc(-c2cc(=O)c3c(OC)cccc3o2)c(OC)c1OC,-3.5% (inactive)
20,N/N=C(\C(=O)Nc1ccc(Cl)cc1Cl)C(c1cnc2ccccc2n1)[N+](=O)[O-] (stereo not given),-3.6% (inactive)

# Test: NCI Yeast Anticancer Drug Screen. Data for the cln2 rad14 strain (AID 165);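 further: 0% = growth equal to vehicle treated cultures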
# Details: S. cerevisiae cln2 rad14 strain, at 50.0 µM, stronger effect = higher value
# How it was run: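 Growth inhibition, relative to vehicle-treated controls, is the read-out. The test organism is a yeast strain with defined genetic alterations, cln2 rad14.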
row,Structure (SMILES),growth inhibition
1,O=C(O)c1cccc(S(=O)(=O)NN2C(=O)CSC2c2ccccc2Cl)c1 (stereo not given),5.9% (inactive)
2,CCCCn1cccc1,15% (inactive)
3,Cc1cc2nnc(-c3cccc([N+](=O)[O-])c3)n2c2nnnn12,66.7% (inactive)
4,O=C(CNc1ccc(Cl)cc1Cl)NC1C=Cc2ccc(S(=O)(=O)Nc3ccc(Cl)cc3Cl)cc2C1=O (stereo not given),14.2% (inactive)
5,CC1CCC(NC(=O)NCCCl)c2ccccc21 (stereo not given),-23.8% (inactive)
6,COc1cccc(/C=C(\C#N)C(=O)c2ccccc2)c1,19.6% (inactive)
7,O=C(c1ccccc1)C(c1ccccc1)C1(O)C(=O)Nc2ccc(Br)cc21 (stereo not given),16.1% (inactive)
8,CC1=C(C)C(N(C)C)CS(=O)(=O)O1 (stereo not given),-47% (inactive)
9,O=C1CCC2c3ccccc3NCN12 (stereo not given),22.4% (inactive)
10,CC1(C)C2CCC1(CC(=O)O)C(O)C2=O (stereo not given),-12.6% (inactive)
11,CCN(CC)CCOC(=O)Cc1cccc2c(=O)cc(-c3ccc(OC)cc3)oc12,8.9% (inactive)
12,O=C1C=C(c2ccccc2)C(c2ccccc2)=C1,30.1% (inactive)
13,COC(=O)c1cc(Cl)ccc1NC(=O)C1CCCCC1,27.8% (inactive)
14,CN(CC(=O)c1ccc(Cl)cc1)Cc1ccccc1,-25.3% (inactive)
15,CS(=O)(=O)c1c(N)c2nc(Cl)cn2c2nc3ccccc3nc12,-9.15% (inactive)
16,O=c1cc(C(Br)(Br)Br)[nH]c2ccccc12,-5.7% (inactive)
17,NS(=O)(=O)N1CN(S(N)(=O)=O)CN(S(N)(=O)=O)C1,-18.6% (inactive)
18,CC(C)N1C(=O)NC(=O)C12CCN(Cc1ccccc1)CC2,-1.7% (inactive)
19,Cc1cc(O)c(C(c2cccnc2)c2c(O)cc(C)[nH]c2=O)c(=O)[nH]1,11.8% (inactive)
20,COc1ccc(NS(=O)(=O)c2ccc(N=Cc3c4ccccc4nc4ccccc34)cc2)nn1,79.9% (active)

row,Structure (SMILES),growth inhibition
1,Cc1cc(C)cc(N=Nc2c(N)nc(N)[nH]c2=O)c1,-11.2% (inactive)
2,CCOC(=O)c1ccc(NCc2ccc3nc(OC)c(OC)nc3c2)cc1,14.9% (inactive)
3,CC(c1ccccc1)C(C)(C)O (stereo not given),20.3% (inactive)
4,CCC(C)CC(O)CC(C)C (stereo not given),12.7% (inactive)
5,[CH3][Sn]([CH3])([O]C(=O)c1ccc2c(c1)OCO2)[O]C(=O)c1ccc2c(c1)OCO2,-12.7% (inactive)
6,CN(C)c1ccc(/C=C(/NC(=O)c2ccccc2)C(N)=O)cc1,8.1% (inactive)
7,Cc1ccc(C(=O)OC(C)C)cc1N=NN(C)C,27.1% (inactive)
8,CSc1nn(C)c2cc(C)c3ccccc3[n+]12,7.25% (inactive)
9,O=C1OCCc2c1[nH]c1ccccc21,22.9% (inactive)
10,CC(C)(O)C(O)(c1ccccc1)c1ccccc1,6.5% (inactive)
11,C/C(=N/O)c1ccc[nH]1,20.1% (inactive)
12,CCCCCC(C/C=N/N(C)C)C(O)(C(F)(F)F)C(F)(F)F (stereo not given),-5.15% (inactive)
13,O=S(=O)(N/N=C/c1ccc(Cl)c(Cl)c1)c1ccccc1,-28.4% (inactive)
14,COC(=O)CC1(C(=O)OC)Nc2ccc(Cl)cc2C(=O)O1 (stereo not given),-19.6% (inactive)
15,CCCCOC(=O)C(C)OC(=O)OC (stereo not given),-28.8% (inactive)
16,CCCCOC(=O)c1ccc(NC(=O)CCCN(CC)CC)cc1,13.2% (inactive)
17,CS(=O)(=O)OCCC(O)COS(C)(=O)=O (stereo not given),-55% (inactive)
18,Cc1ccc(O)c(C(=O)CCCC(=O)c2cc(C)ccc2O)c1,12.5% (inactive)
19,COc1ccc(-c2cc(=O)c3c(OC)cccc3o2)c(OC)c1OC,0.95% (inactive)
20,N/N=C(\C(=O)Nc1ccc(Cl)cc1Cl)C(c1cnc2ccccc2n1)[N+](=O)[O-] (stereo not given),-20.6% (inactive)
